Screening data (PubChem)
MCF10A rerep: inducers of DNA re-replication in MCF 10A breast cells. MCF 10A DNA re-replication, Hoechst nuclear intensity, 48 h. Potency, µM (series often up to 46.1 µM), most hits filed as activators. hit rate 2.9% among 350,000; further: nearly all actives have a fitted effect of over 50% in size
HT1080 IDH1KD tx: toxicity to HT-1080 IDH1 knockdown cells (counter line). HT-1080 IDH1 knockdown viability, ATP luminescence, 48 h. hit rate 2% among 360,000. AID 686971. Potency, µM (highest dose often 46.1 µM), actives largely listed as cytotoxic
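After a 2 h attachment period, IDH1KD HT-1080 cells took pin-transferred compound for 48 h at 37 °C; ATP-based luminescence after 10 min room-temperature reagent incubation reported viability.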
KB-3-1 tox: KB-3-1 parental cell cytotoxicity; hit rate 1.4% among 400,000; KB-3-1 viability, CellTiter-Glo ATP luminescence, 72 h; Potency, µM (top dose mostly 46.1 µM), actives largely listed as cytotoxic; further: nearly all actives have a fitted effect of over 60% in size
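Using CellTiter-Glo luminescence, growth of non-resistant KB-3-1 adenocarcinoma cells is assessed 72 h after pin-tool compound addition at 37 °C. Normalized responses across the concentration series yield fitted curves.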
SW480 rerep: induces DNA re-replication in SW480 colon adenocarcinoma cells. Potency, µM (highest dose often 46.1 µM), actives largely listed as activators. AID 624297. hit rate 1.8% among 340,000. SW480 DNA re-replication, Hoechst DNA content imaging, 48 h; further: nearly all actives have a fitted effect of over 55% in size
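Cells (250 per well) received 23 nL compound or DMSO by pin tool and were kept 48 hr at 37 C, 5% CO2. Nuclei were then stained with Hoechst for 40 min and scanned for DNA content.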
KB-V1 MDR tox: KB-V1 MDR subline cytotoxicity; KB-V1 MDR cells viability, CellTiter-Glo, 72 h; Potency, µM (titrated, usually from 46.1 µM), usual class: cytotoxic; hit rate 3.4% among 400,000; AID 1347076; further: nearly all actives have a fitted effect of over 60% in size
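Cytotoxicity via CellTiter-Glo luminescence after 72 h compound exposure at 37 degrees C. Cells: drug-selected KB-V1 line, DMEM phenol-red free plus 10% FBS. Compounds tested at multiple concentrations; normalized data fitted to concentration-effect curves.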
HT1080-NT tox: kills 2HG-producing HT-1080-NT fibrosarcoma cells; hit rate 1.6% among 360,000; HT-1080-NT fibrosarcoma viability, CellTiter-Glo ATP luminescence, 48 h; Potency, µM (highest dose often 46.1 µM), hits mostly cytotoxic; AID 686970;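 further: NT is the 2HG producing partner of a matched IDH1 knockdown line; nearly all actives have a fitted effect of over 55% in size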
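Luminescent CellTiter-Glo readout after 48 hours of compound exposure at 37 degrees C defined viability of HT-1080-NT cells. Activity was normalized to DMSO wells and cell-free media wells; concentration-response curves were fitted and assigned curve classes.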
Numbers stand for hits; i = inactive; ? = inconclusive; nt = no result given. Most compounds without a hit are left out; they make up all but 7.9% or so of the library. The call rests on the fitted dose curve; in most records, active means well fitted curve in the direction sought with a large enough effect; inconclusive means small, poorly fitted or top-dose-only effect, or another doubt; inactive means no such curve, though single readings can be large; an effect the other way counts as inactive or inconclusive.

SMILES | MCF10A rerep | HT1080 IDH1KD tx | KB-3-1 tox | SW480 rerep | KB-V1 MDR tox | HT1080-NT tox
CN(C)CCCNc1oc(/C=C/c2cccs2)nc1S(=O)(=O)c1ccccc1 | ? | i | i | 12µM | i | i
O=C(COC(=O)c1ccc(F)cc1F)NCc1ccc2c(c1)OCO2 | i | i | i | i | i | i
COc1cc(/C=C/C(=O)c2ccc3c(c2)OCO3)cc(OC)c1OC | i | ? | ? | i | 21µM | ?
CCCCCCCCC(=O)N/N=C/c1ccccn1 | i | i | i | i | i | ?
Cc1ccc(NC(=O)CCn2c(=O)c3cccn3c3ccccc32)cc1C | i | i | i | i | i | i
Cc1nc(CN(C)C(=O)c2cc(COc3ccc4ncccc4c3)on2)cs1 | i | ? | ? | ? | ? | 4.1µM
COc1cc(C(=O)Nc2nc(-c3cccs3)cs2)cc(OC)c1OC | ? | i | i | i | i | ?
COc1ccc(NC(=O)CN2C(=O)COc3ccc(S(=O)(=O)N4CCOCC4)cc32)cc1Cl | i | i | i | i | ? | i
COc1cccc(CNC(=O)Cc2ccc(-c3ccccc3)cc2)c1 | 10.3µM | 18.4µM | ? | ? | ? | ?
O=C1CCCC/C=C\C[C@H](CC(=O)N(CCO)Cc2ccccc2)C(=O)N2CCC[C@@H]2CO1 | i | i | i | i | i | i
CCN(CCNC(=O)C1CCN(Cc2nc(-c3cccc(Cl)c3)oc2C)CC1)c1ccccc1 | ? | i | ? | ? | 2.59µM | i
CSc1ccc(C(=O)C2CCCN(S(=O)(=O)N(C)C)C2)cc1 (stereo not given) | i | i | ? | i | 20.6µM | i
S=c1[nH]nc(-c2ccco2)n1-c1ccc(Br)cc1 | i | i | i | i | i | i
Cc1ccc(C)c(NC(=O)CN(C)C(=O)c2cccc(N3C(=O)CCC3=O)c2)c1 | i | i | i | i | i | i
O=C(Cn1cc(S(=O)(=O)Cc2ccccc2)c2ccccc21)Nc1ccccc1 | i | i | i | i | 18µM | i
C#Cc1ccc([C@@H]2C=C(C(=O)NC3CC3)O[C@H](OCC)[C@H]2CCCO)cc1 | ? | i | i | i | i | i
COc1ccc(/C=C(/C#N)c2nc(-c3cc4ccccc4oc3=O)cs2)cc1 | nt | nt | i | nt | i | nt
Cc1ccccc1CC(=O)NC1CCCCCC1 | i | i | i | 0.92µM | i | i
CCN=C1S/C(=C/c2ccc(-c3ccc(Cl)cc3C(=O)O)o2)C(=O)N1CC | 6.51µM | i | i | 11.6µM | i | i
CCN(Cc1ccccc1)C(=S)Nc1cc(C(=O)OC)ccc1C(=O)OC | i | i | i | i | 15µM | i
CC(NCc1ccc2c(c1)OCO2)c1ccccc1 (stereo not given) | i | i | i | i | i | i
Cc1ccccc1CN1CCNC(=O)C1CC(=O)NCCN1CCCCC1=O (stereo not given) | i | i | i | i | i | i
COc1cc(-c2nnc3sc(C4CCCCC4)nn23)cc(OC)c1OC | 21µM | i | ? | i | 18µM | i
CCN(CCn1cccn1)Cc1nc(-c2ccccc2)no1 | i | i | i | i | 23µM | i
CCCCCOc1ccc(CSC(=N)N)cc1[N+](=O)[O-] | ? | 16µM | ? | ? | 18µM | 21µM
SMILES | MCF10A rerep | HT1080 IDH1KD tx | KB-3-1 tox | SW480 rerep | KB-V1 MDR tox | HT1080-NT tox
CCOc1ccccc1NC(=O)c1sc2nc(C)cc(C)c2c1N | nt | nt | i | nt | i | nt
CCCNC(=O)N(C)C[C@@H]1Oc2cc(C#C[C@H](C)O)ccc2S(=O)(=O)N([C@H](C)CO)C[C@H]1C | nt | i | i | nt | i | i
Cc1ccc(-c2nn(-c3ccccc3)cc2NC(=O)CCl)cc1 | ? | 7.3µM | 8.2µM | 18µM | ? | 5.2µM
O=C(NCC(=O)N1CCN(c2ccccc2O)CC1)c1ccc(Br)o1 | i | ? | i | i | i | ?
Cc1cccc(NC(=O)C(C)SCc2nc3sc4c(c3c(=O)[nH]2)CCCC4)n1 (stereo not given) | i | i | i | i | i | i
Cc1nnnn1/C(=C\c1ccccc1)C(=O)OCC(=O)NC(C)(C)C | ? | ? | i | ? | i | i
CCCC(=O)NC(=S)Nc1cccc(Cl)c1N1CCCC1 | 18µM | ? | i | ? | i | ?
Cc1cccc(C)c1OCC(O)CN1CCC(CN2C(=O)c3cccc4cccc(c34)C2=O)CC1 (stereo not given) | ? | i | 21µM | ? | ? | i
O=C(Nc1ccccc1)Nc1ncc([N+](=O)[O-])s1 | i | 9.2µM | 18.4µM | ? | ? | 9.2µM
N=c1oc2cc(O)ccc2cc1C(=O)Nc1ccc(Cl)cc1 | 1.6µM | ? | ? | 2.6µM | i | i
COc1ccc(CCN2C(=O)CCC2(C)c2nnnn2Cc2ccccc2)cc1OC (stereo not given) | nt | i | i | nt | i | i
Nc1nc(=O)n(C2OC(CO)C(O)C2O)cc1F (stereo not given) | nt | i | i | nt | i | ?
CCOC(=O)CSc1nc2c(sc3ccccc32)c(=O)n1CCCN1CCOCC1 | i | i | i | i | 15µM | i
CC(OC(=O)c1snc(C(=O)NC2CCCCC2)c1N)C(=O)NC1CCCCC1 (stereo not given) | 20.6µM | i | i | ? | ? | i
COc1ccc(Cl)cc1NC(=O)CN(C)C(=O)c1cccc(S(=O)(=O)N2CCN(C)CC2)c1 | i | i | i | i | 21µM | i
O=C(N/N=C/c1c(O)n(-c2ccccc2Cl)c(=O)c2ccccc12)C1COc2ccccc2O1 (stereo not given) | 21µM | ? | ? | ? | ? | ?
Cc1ccc(N2C(=O)C(Cl)=C(N3CCOCC3)C2=O)c(C)c1 | i | i | ? | i | i | i
CC(C)c1ccccc1NC(=O)Cn1c(-c2ccccc2Cl)nc2ccccc21 | i | i | i | i | ? | i
CCc1ccc(OCC(=O)NC(NC(=S)Nc2ccccc2)C(Cl)(Cl)Cl)cc1 (stereo not given) | ? | 16µM | ? | i | i | 16µM
Cc1ccc(-n2c(O)c(/C=N/NC(=O)C3COc4ccccc4O3)c3ccccc3c2=O)cc1 (stereo not given) | ? | i | ? | ? | ? | i
O=C(NCC1CCCO1)c1coc2nc3ccccc3nc12 (stereo not given) | 21µM | ? | i | i | ? | ?
O=c1c2sc3ccccc3c2n(Cc2cccc(F)c2)c(=O)n1CCc1ccccc1 | nt | nt | i | nt | i | nt
